The record followed here is the supplement of paper PMC9694430.

What all share (assay): thermal shift delta Tm vs DMSO control; higher = stronger stabilization (binding)
Holding throughout (settings): 12.5 µM; protein concentration 2 µM

The subject of one assay is LOC_OS01G01410-cb001. Put shortly: (§1)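 Compounds dissolved in DMSO were added to purified rice kinase domain constructs, which had been expressed in E. coli, for differential scanning fluorimetry. Each well held 19.5 μl of 2 μM kinase in 100 mM potassium phosphate pH 7.5, 150 mM NaCl, 10% glycerol and 5 × SYPRO Orange. Fluorescence was followed from 25°C to 95°C at a rate of 0.05°C/s. Shifts in Boltzmann-fitted melting temperature are triplicate means relative to DMSO-only protein.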

The subject of the next assay is LOC_OS01G02750-cb003. Put shortly: as §1
A further assay concerns LOC_OS01G10900-cb004. Put shortly:
as §1

Another assay deals with LOC_OS01G13800-cb001. In a few lines: as §1
A further assay has as its system LOC_OS01G14860-cb001. In a few lines: as §1
Another assay relates to LOC_OS01G21960-cb002. Put shortly: as §1
Another assay deals with LOC_OS01G39600-cb002. Put shortly: as §1
The next assay has as its system LOC_OS01G48390-cb002. Put shortly: as §1
Another assay relates to LOC_OS01G51400-cb002. In a few lines: as §1
The subject of the next assay is T1, LOC_OS01G52050-cb004.
T1 sequence (whole entry): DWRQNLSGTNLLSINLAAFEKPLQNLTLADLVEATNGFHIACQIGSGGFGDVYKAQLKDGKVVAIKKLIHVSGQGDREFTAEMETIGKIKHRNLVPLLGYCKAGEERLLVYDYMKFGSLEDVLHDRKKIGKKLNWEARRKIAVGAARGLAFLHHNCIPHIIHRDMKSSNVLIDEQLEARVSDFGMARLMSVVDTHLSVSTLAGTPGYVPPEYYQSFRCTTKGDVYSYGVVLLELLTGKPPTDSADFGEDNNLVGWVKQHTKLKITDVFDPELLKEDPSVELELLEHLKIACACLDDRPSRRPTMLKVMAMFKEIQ
Put shortly:
as §1

The test system of a further assay is LOC_OS01G57100-cb003. Put shortly:
as §1

For another assay, the system named is LOC_OS01G60330-cb001. Put shortly: as §1
Another assay deals with LOC_OS01G60700-cb002. In a few lines:
as §1

A further assay concerns LOC_OS01G63280-cb003. In a few lines:
as §1

In a further assay the test system is LOC_OS01G67340-cb003. Put shortly:
as §1

Another assay concerns LOC_OS01G70970-cb002. In a few lines:
as §1

The next assay concerns LOC_OS02G07810-cb001. Put shortly: as §1
The test system of a further assay is LOC_OS02G08530-cb003. In a few lines:
as §1

Another assay deals with LOC_OS02G14120-cb001. In a few lines: as §1
In another assay the test system is LOC_OS02G17970-cb001. Put shortly: as §1

On to `O=C1Nc2ccc(CN3C(=O)CSC3=O)cc2/C1=C/c1cc(CN2CCOCC2)c[nH]1`, for which the “thermal shift delta Tm” value in the assay with LOC_OS01G01410-cb001 stood at 1.25 °C; in the assay on LOC_OS01G02750-cb003, 3.61 °C; in the assay with LOC_OS01G10900-cb004, 0.75 °C; in the assay with LOC_OS01G13800-cb001, 0.08 °C; in the assay with LOC_OS01G14860-cb001, 0.42 °C; in the assay with LOC_OS01G21960-cb002, 0.16 °C. Moreover, the “thermal shift delta Tm” value with LOC_OS01G39600-cb002 worked out at 0.49 °C; in the assay with LOC_OS01G48390-cb002 it was 1.28 °C; with LOC_OS01G51400-cb002 it was 0.13 °C; with LOC_OS01G52050-cb004 it was 2.79 °C; in the assay on LOC_OS01G57100-cb003, 0.8 °C; with LOC_OS01G60330-cb001, 0.38 °C. The “thermal shift delta Tm” value is 0.05 °C with LOC_OS01G60700-cb002; 0.05 °C with LOC_OS01G63280-cb003; 0.83 °C with LOC_OS01G67340-cb003; 0.36 °C with LOC_OS01G70970-cb002; -0.68 °C in the assay on LOC_OS02G07810-cb001; 2.55 °C in the assay on LOC_OS02G08530-cb003. Also, the “thermal shift delta Tm” value was 9.24 °C with LOC_OS02G14120-cb001 and -0.08 °C in the assay on LOC_OS02G17970-cb001.

As for `C[C@H]1[C@H](C)CC[C@]2(C(=O)O)CC[C@]3(C)C(=CC[C@@H]4[C@@]5(C)C[C@@H](O)[C@H](O)[C@@](C)(CO)[C@@H]5CC[C@]43C)[C@H]12` [Asiatic Acid], the “thermal shift delta Tm” value in the assay with LOC_OS01G01410-cb001 was 0.45 °C; with LOC_OS01G02750-cb003, -0.18 °C; with LOC_OS01G10900-cb004 it was 0.15 °C; with LOC_OS01G13800-cb001, 1.17 °C; with LOC_OS01G14860-cb001 it was 0.23 °C; in the assay on LOC_OS01G21960-cb002, 0.75 °C. In addition, the “thermal shift delta Tm” value with LOC_OS01G39600-cb002 turned out to be 0.1 °C; in the assay on LOC_OS01G48390-cb002, 0.45 °C; in the assay with LOC_OS01G51400-cb002, 0.17 °C; in the assay on LOC_OS01G52050-cb004, 0.2 °C; with LOC_OS01G57100-cb003 it was 2.35 °C; in the assay with LOC_OS01G60330-cb001 it was 0.45 °C. In addition, the “thermal shift delta Tm” value in the assay on LOC_OS01G60700-cb002 was 0.54 °C; with LOC_OS01G63280-cb003, -0.01 °C; in the assay on LOC_OS01G67340-cb003, 0.72 °C; with LOC_OS01G70970-cb002 it was 0.06 °C; with LOC_OS02G07810-cb001, 0.83 °C; in the assay with LOC_OS02G08530-cb003, 0.74 °C. In addition, the “thermal shift delta Tm” value in the assay on LOC_OS02G14120-cb001 came to 0.58 °C; in the assay with LOC_OS02G17970-cb001, 0.33 °C.

On to `COc1cc2ccc(=O)oc2cc1O` [Scopoletin], for which the “thermal shift delta Tm” value is -0.07 °C with LOC_OS01G01410-cb001; 0.35 °C with LOC_OS01G02750-cb003; 0.25 °C in the assay on LOC_OS01G10900-cb004; -0.08 °C with LOC_OS01G13800-cb001; 0.39 °C in the assay on LOC_OS01G14860-cb001; 0.11 °C in the assay on LOC_OS01G21960-cb002. For the same molecule, the “thermal shift delta Tm” value with LOC_OS01G39600-cb002 was -0.27 °C; in the assay on LOC_OS01G48390-cb002, -0.08 °C; in the assay on LOC_OS01G51400-cb002, 0.18 °C; in the assay on LOC_OS01G52050-cb004, 0.81 °C; with LOC_OS01G57100-cb003 it was 0.91 °C; with LOC_OS01G60330-cb001, 0.02 °C. The “thermal shift delta Tm” value is -0.06 °C in the assay with LOC_OS01G60700-cb002; -0.04 °C in the assay on LOC_OS01G63280-cb003; -0.05 °C in the assay on LOC_OS01G67340-cb003; 0.41 °C in the assay on LOC_OS01G70970-cb002; -1.02 °C in the assay with LOC_OS02G07810-cb001; 0.39 °C in the assay with LOC_OS02G08530-cb003. Besides, the “thermal shift delta Tm” value came to 0.77 °C in the assay on LOC_OS02G14120-cb001 and 1.18 °C in the assay on LOC_OS02G17970-cb001.
